Sampled rows, rich in hits. Any-hit rate of the full collection: about 27%.
CYP2C19 inh – blocks human cytochrome P450 2C19 | P33261 | AID 778 | inhibition, % at 5 µM | CYP2C19 Supersomes, luciferin-H EGE luminescence, 30 min | hit rate 21% among 96,000;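 active = CYP2C19 inhibition above a set limit at 5 µM in the primary screen, cut at about 50% in these data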;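 note: plate controls were negative control wells for no effect and 2.5 mM tranylcypromine positive control for full effect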
Target sequence (P33261 whole entry, looked up): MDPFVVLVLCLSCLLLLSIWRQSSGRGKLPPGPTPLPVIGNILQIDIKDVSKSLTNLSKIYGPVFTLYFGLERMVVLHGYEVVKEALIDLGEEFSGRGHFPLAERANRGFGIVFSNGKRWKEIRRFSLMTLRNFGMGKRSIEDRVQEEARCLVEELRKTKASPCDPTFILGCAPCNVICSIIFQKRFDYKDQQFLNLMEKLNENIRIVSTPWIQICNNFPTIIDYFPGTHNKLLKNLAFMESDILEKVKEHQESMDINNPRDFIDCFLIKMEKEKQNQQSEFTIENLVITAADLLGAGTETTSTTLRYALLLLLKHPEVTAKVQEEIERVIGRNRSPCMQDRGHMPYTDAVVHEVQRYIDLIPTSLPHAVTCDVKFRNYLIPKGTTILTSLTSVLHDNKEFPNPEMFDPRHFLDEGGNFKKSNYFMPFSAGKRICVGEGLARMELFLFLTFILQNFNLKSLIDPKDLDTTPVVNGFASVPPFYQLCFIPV
sEH inhibitor – blocks human soluble epoxide hydrolase activity; AID 707; inhibition, % at 2 µM; hit rate 0.34% among 91,000; recombinant human sEH enzymatic activity assay; in the data active = inhibition above about 80%
sEH act – activators of human soluble epoxide hydrolase. P34913. hit rate 0.04% among 91,000. activation, % at 2 µM. purified human sEH enzymatic activity, activator screen. AID 717; in the data active = activation above about 37%
CYP2C9 inhib – inhibitors of human CYP2C9; CYP2C9 Supersomes, luciferin-H conversion, luminescence; inhibition, % at 5 µM; hit rate 20% among 96,000; P11712;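 active = blocking of liver enzyme CYP2C9 beyond about 50% at 5 µM, limit read from the data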
CYP2C9 activ – CYP2C9 (human) activation. P11712. recombinant CYP2C9, luciferin-H conversion, luminescence; hits give high values; factor 1 = untreated enzyme, 0 = blocked. activation factor at 5 µM. hit rate 1.4% among 96,000. AID 1024;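 active = activation factor of 2 or more for CYP2C9 at a 5 µM dose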;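 note: 0 = sulfaphenazole-blocked wells and 1 = vehicle-only wells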
CYP2C19 act – activators of human cytochrome P450 2C19; P33261; recombinant CYP2C19, luciferin-H EGE luminescence; hits give high values; 0 = fully inhibited enzyme, 1 = untreated enzyme; activation factor at 5 µM; 96,000 tested, under 10 active; AID 1025;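 active = activation factor of at least 2 at 5 µM in the primary screen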;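 note: 0 = wells with 2.5 mM tranylcypromine and 1 = vehicle-only wells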
An asterisk follows results filed as active; . = no result given.

SMILES | CYP2C19 inh | sEH inhibitor | sEH act | CYP2C9 inhib | CYP2C9 activ | CYP2C19 act
O=C1C2CCCN2C(c2cccs2)N1c1ccccn1 (stereo not given) | -10.5 | . | . | -13.2 | 1.1 | 1.1
O=C(Cc1ccccc1)N1CCN(CC2CC=CCC2)CC1 (stereo not given) | 48.2 | 3.0 | 1.9 | 5.1 | 0.9 | 0.5
O=C(c1csc2c1CCCCC2)N1CCC2(CC1)OCCO2 | 98.4* | -12.7 | 14.2 | -37.5 | 1.4 | 0
Cc1cccc(C)c1NC(=O)CN(C)CC(=O)Nc1ccc(C#N)c(Cl)c1 | 35.9 | 3.1 | -2.5 | 53.4* | 0.5 | 0.6
C#CCNc1ccncc1S(=O)(=O)NC(=O)NC(C)C | . | 0.1 | -0.2 | . | . | .
COc1ccccc1N1CCN(Cc2ccccc2F)CC1 | 30.5 | . | . | 23.0 | 0.8 | 0.7
CCCCCCCSc1cc(OC)c(CCN(C)C)cc1OC | 66.9* | -8.9 | 6.7 | -1.0 | 1 | 0.3
COc1cccc(OCC(=O)N2CCN(C)CC2)c1 | 54.4* | . | . | -15.2 | 1.2 | 0.5
COc1ccc(Cn2c(N)c(C(=O)NCc3ccco3)c3nc4ccccc4nc32)cc1OC | 42.4 | -2.5 | 4.2 | 78.7* | 0.2 | 0.6
O=C(c1cc2c(s1)-c1ccccc1OC2)N1CCC2(CC1)OCCO2 | 84.2* | -14.0 | 11.3 | 24.9 | 0.8 | 0.2
CC(C)(C)n1c(O)c(C=Nc2ccc3c(c2)CCC3)c(=O)[nH]c1=O | 38.5 | -4.5 | 4.9 | 73.8* | 0.3 | 0.6
C=CCn1c(O)c(C(CC)=NCCCO)c(=O)[nH]c1=O | -10.0 | . | . | -4.5 | 1 | 1.1
CCOc1cc(/C=C2/C(=O)NC(=O)N(c3ccc(CC)cc3)C2=O)ccc1OC(=O)c1cccs1 | 58.7* | -3.5 | 2.3 | 18.7 | 0.8 | 0.4
CCCC(C)C(=O)NC1CCSC1=O (stereo not given) | 0.2 | -3.1 | 3.7 | -0.4 | 1 | 1
Oc1ccc(C2NCc3ccccc3-n3cccc32)cc1Cl (stereo not given) | 98.2* | -0.1 | -0.7 | 88.9* | 0.1 | 0
CC(=O)CC(C)(C)n1c[n+](C)nn1 | 15.2 | -13.2 | 10.7 | -7.1 | 1.1 | 0.8
CCN1CCN(c2nc3c(c(=O)[nH]2)CCCC3)CC1 | 0.1 | . | . | 1.8 | 1 | 1
OCCOCC#CCN1CCOCC1 | -6.6 | 8.2 | -7.0 | 5.6 | 0.9 | 1.1
CCCC(=O)C1C(=O)NC(=O)NC1=O | 4.2 | -11.0 | 8.0 | 6.1 | 0.9 | 1
O=c1cccc2n1CC1CC2CN(C(c2cccc(F)c2)c2sc3ncnn3c2O)C1 (stereo not given) | -18.1 | 3.9 | -0.4 | -24.4 | 1.2 | 1.2
CN(C)CC1CSCCC1(O)c1cccc(Cl)c1 (stereo not given) | . | -1.0 | 4.0 | . | . | .
Cc1ccc(-c2cc(C(F)F)n3ncc(C(=O)N4CCC5(CC4)OCCO5)c3n2)cc1 | 4.7 | -17.0 | 14.9 | 47.2 | 0.5 | 1
O=C(c1cccc(N2CCCC2=O)c1)N1CCC2(CC1)OCCO2 | 1.9 | -6.6 | 8.1 | -18.7 | 1.2 | 1
C=CCn1c(O)c(C(C)=Nc2cc(OC)ccc2OC)c(=O)[nH]c1=O | 20.1 | 0.8 | -1.8 | 19.8 | 0.8 | 0.8
COc1ccc(CCNCc2ccncc2)cc1 | 90.3* | -0.7 | -1.0 | 71.8* | 0.3 | 0.1
SMILES | CYP2C19 inh | sEH inhibitor | sEH act | CYP2C9 inhib | CYP2C9 activ | CYP2C19 act
CCOP(=O)(C(NC(=O)c1ccccc1Cl)=C(Cl)Cl)c1ccccc1 (stereo not given) | 77.4* | -5.8 | 8.1 | 57.0* | 0.4 | 0.2
Cc1cccc(CSc2nc3c(cc2C#N)CN(C)CC3)c1 | 69.5* | 2.8 | -0.1 | 0.6 | 1 | 0.3
O=P(C(c1c[nH]c2ccccc12)N1CCOCC1)(N1CCOCC1)N1CCOCC1 (stereo not given) | -10.5 | 6.9 | -5.2 | 75.3* | 0.2 | 1.1
COCCOC(=O)c1c(N)n(Cc2ccccc2)c2nc3ccccc3nc12 | 21.3 | . | . | 21.9 | 0.8 | 0.8
COc1ccc(CCNCc2ccccn2)cc1OC | 14.1 | 3.6 | -5.4 | 9.0 | 0.9 | 0.9
Cc1nn(CCC#N)c2c1P(=S)(N1CCCC1)OC(c1ccc(F)cc1)=N2 (stereo not given) | 13.5 | -2.5 | 2.1 | 29.9 | 0.7 | 0.9
Cc1nc2ccccc2n1C1CCN(Cc2nnnn2CCc2ccccc2)CC1 | 30.8 | -3.2 | 3.9 | 43.9 | 0.6 | 0.7
Cc1c(C(=O)N2CCC3(CC2)OCCO3)sc2ncnc(N3CCN(c4ccccn4)CC3)c12 | 61.8* | . | . | 87.0* | 0.1 | 0.4
COc1cccc(C2=NOC(C(=O)N3CCC4(CC3)OCCO4)C2)c1 (stereo not given) | 67.0* | 7.0 | -8.2 | -1.5 | 1 | 0.3
CCOP(=O)(OCC)C(NC(=O)c1ccccc1Cl)=C(Cl)Cl | 14.5 | 11.9 | -10.1 | -5.1 | 1.1 | 0.9
CCCCCSc1cc(OC)c(CCN)cc1OC | 96.5* | -5.5 | 6.3 | 45.2 | 0.5 | 0
CC(=NCCC1=CCCCC1)c1c(O)[nH]c(=O)[nH]c1=O | 10.7 | -2.9 | 3.0 | 25.0 | 0.8 | 0.9
Oc1c(Br)cc(Br)cc1CN1CCN(Cc2ccccc2)CC1 | 73.8* | 21.1 | -22.6 | 39.2 | 0.6 | 0.3
O=C(c1cccs1)c1cn(Cc2ccccc2Cl)c2ccccc12 | 13.0 | -14.4 | 11.1 | 62.5* | 0.4 | 0.9
ON1C2CCCCC2N(O)C1c1ccccc1F (stereo not given) | -8.2 | 6.5 | -3.1 | -5.0 | 1.1 | 1.1
O=C1CCCC2C3CCCN4CCCC(CN12)C34 (stereo not given) | 30.3 | -14.2 | 12.5 | 7.7 | 0.9 | 0.7
CCN(CC)CCCN=C(C)c1c(O)n(-c2ccc(C)cc2)c(=O)[nH]c1=O | -9.0 | -10.9 | 12.6 | -12.3 | 1.1 | 1.1
Fc1ccc(C2=CCN(C(c3cccs3)c3nnnn3CCc3ccccc3)CC2)cc1 (stereo not given) | 50.1* | -4.1 | 6.5 | 73.8* | 0.3 | 0.5
COc1ccc(OCC(=O)N2CCN(CC3CC4C=CC3C4)CC2)cc1 (stereo not given) | 1.7 | -1.8 | -0.3 | 8.5 | 0.9 | 1
CC12CN3CC(C)(CN(C1)C31CCOCC1)C2=O | . | 4.3 | 0.6 | . | . | .
Cc1cc(C)nc(NC2=NCCS2)n1 | -19.1 | -3.6 | 5.5 | -21.4 | 1.2 | 1.2
COC(=O)c1c(N)n(Cc2ccc(OC)cc2)c2nc3ccccc3nc12 | 75.0* | . | . | 71.1* | 0.3 | 0.3
CC(C)Cc1[nH]c(=O)c(C#N)c2c1CCC2 | -13.4 | -4.0 | 7.5 | -12.0 | 1.1 | 1.1
CN1/C(=C\C=C\C2=[N+](C)c3ccc4ccccc4c3C2(C)C)C(C)(C)c2ccccc21 | 67.4* | -8.6 | 7.9 | 55.7* | 0.4 | 0.3
CSc1ccc(CNC2CN3CCC2CC3)cc1 (stereo not given) | -0.1 | . | . | -2.4 | 1 | 1
